V-ATPase pH: yeast V-ATPase proton transport regulation by pHLuorin; S. cerevisiae, pHLuorin cytosolic pH fluorescence; response, % at 10 µM; hit rate 0.37% among 350,000; in the data active = response mostly above about 7.3%, no sharp cut-off; inactive = mostly below about 5.4%; also: actives read high
ATG4B inh: inhibitors of human ATG4B cysteine protease. ATG4B cleavage of LC3-PLA2, NBD-HPC fluorescence, 1 h. inhibition, % at 8.33 µM. AID 504462. hit rate 0.51% among 340,000. Q9Y4P1; in the data active = inhibition above about 40%
Target sequence (Q9Y4P1 whole entry, looked up): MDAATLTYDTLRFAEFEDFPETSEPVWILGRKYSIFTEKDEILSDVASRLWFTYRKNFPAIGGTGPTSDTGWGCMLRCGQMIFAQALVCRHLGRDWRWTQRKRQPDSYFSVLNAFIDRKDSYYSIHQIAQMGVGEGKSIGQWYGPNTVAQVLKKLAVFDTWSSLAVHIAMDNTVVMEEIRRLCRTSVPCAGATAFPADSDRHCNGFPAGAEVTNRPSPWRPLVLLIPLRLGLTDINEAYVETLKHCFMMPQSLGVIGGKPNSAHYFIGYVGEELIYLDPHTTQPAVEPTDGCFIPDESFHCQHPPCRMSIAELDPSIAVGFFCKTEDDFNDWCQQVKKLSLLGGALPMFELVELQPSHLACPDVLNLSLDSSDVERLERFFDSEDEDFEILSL
SUMO Mot1 rescue: SUMOylation pathway inhibition by Mot1-301 growth rescue. hit rate 1% among 320,000. AID 2716. growth rescue, % at 18.8 µM. S. cerevisiae Mot1-301 growth rescue, ATP luminescence, 38.5C; percent above DMSO median, 100 means doubled;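 active = every valid replicate shows activation above 250% relative to neutral control wells; inactive = the rest, any valid replicate at or below 250%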;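 also: OY570 slx delta 5 strain wells were the positive control but not used for scaling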
AI-2 QS mod: modulates the Vibrio harveyi AI-2 quorum sensing system; activity change, % at 7.5 µM; Vibrio harveyi JMH597 AI-2 luminescence/OD600 ratio, 9 h; stronger effect = lower value; strain lacks LuxN and CqsS sensors; 0 = neutral-control median; hit rate 0.4% among 300,000; in the data active = activity change below about -75%, passing the limit was not always enough;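 also: luminescence divided by OD600 gain over 9 h not by final OD600 alone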
Efflux pump mplx: blocks antifungal efflux pumps in multiplex yeast assay | inhibition, % at 10 µM | AID 485275 | hit rate 0.44% among 330,000 | S. cerevisiae Candida pump triplex, Nile Red efflux;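 active = plate passing quality check with inhibition over a set limit, or well fluorescence over plate mean plus 4 SD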;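 also: Nile Red retained in pooled yeast measured as flow cytometry median fluorescence; 0% = buffer negative control and 100% = Enniatin B positive control; higher means more Nile Red kept so more efflux inhibition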
Cmpd fluor yeast: flagged as fluorescent in efflux inhibitor counter-screen | AID 588517 | fluorescence ratio to DMSO, % at 10 µM | shares compounds with Efflux pump mplx | S. cerevisiae AD/pABC3, compound fluorescence, flow cytometry | hit rate 4% among 1,700;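 active = fluorescence ratio to DMSO above its plate's cutoff, the plate mean ratio plus 5 SD, cut at about 210% in these data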;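 also: unstained yeast with no Nile Red so the signal is compound autofluorescence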
Mdr1 pump inh: inhibitors of Candida albicans Mdr1 efflux pump; inhibition, % at 10 µM; hit rate 1% among 1,700; S. cerevisiae AD/CaMDR1, Nile Red efflux, flow cytometry; shares compounds with Efflux pump mplx; in the data active = inhibition above about 26%;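 also: 0% = DMSO vehicle and 100% = reference inhibitor; higher means more Nile Red retained so more efflux inhibition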
CaCdr2 efflux inh: Candida Cdr2 efflux pump inhibition; hit rate 4% among 1,700; Nile Red retention ratio vs DMSO, % at 10 µM; S. cerevisiae AD/CaCDR2, Nile Red retention, flow cytometry; shares compounds with Efflux pump mplx; in the data active = Nile Red retention ratio vs DMSO above about 190%;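 also: higher ratio means more blocking of Cdr2 efflux of the dye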
Cdr1 pump inh: blocks the Candida albicans Cdr1 efflux pump in yeast. S. cerevisiae AD/CaCDR1, Nile Red efflux, flow cytometry. shares compounds with Efflux pump mplx. hit rate 1% among 1,700. inhibition, % at 10 µM;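 active = inhibition above the screen-wide mean plus twice its standard deviation, cut at about 32% in these data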
* hit, by the source's call. Shown are actives, neighbours in structure and some others; about 2.5% of the full set was active somewhere.

For CN(C)CCN(C(=O)c1ccc(S(=O)(=O)N2CCc3ccccc32)cc1)c1nc2ccc(F)cc2s1 the results were V-ATPase pH -4, ATG4B inh -2, SUMO Mot1 rescue 0, AI-2 QS mod 16, Efflux pump mplx 0.4*, Cmpd fluor yeast 110, Mdr1 pump inh 0, CaCdr2 efflux inh 108 and Cdr1 pump inh 0.
Screening Cc1ccc(CCC(=O)Nc2ccc(N(C)C)cc2)o1 returned V-ATPase pH 1, ATG4B inh -2, SUMO Mot1 rescue 23 and Efflux pump mplx 0.
For COc1cccc(CN(C)C(=O)c2ccc(Oc3ccccc3)cc2)c1OC the results were V-ATPase pH -3, ATG4B inh 1, SUMO Mot1 rescue 75, AI-2 QS mod 23 and Efflux pump mplx 0.
For Cc1ccc2nc(SCC(=O)N3c4ccccc4CC3C)c(C)cc2c1 (configuration not stated) the results were V-ATPase pH -2, ATG4B inh -3, SUMO Mot1 rescue 19, AI-2 QS mod 18, Efflux pump mplx 112*, Cmpd fluor yeast 103, Mdr1 pump inh 0, CaCdr2 efflux inh 104 and Cdr1 pump inh 0.
For CC(C(=O)N1CCc2ccccc21)N1CCN(S(=O)(=O)c2ccc(C(F)(F)F)cc2)CC1 (configuration not stated) the results were V-ATPase pH 2, ATG4B inh -14, SUMO Mot1 rescue 0, Efflux pump mplx 0.7*, Cmpd fluor yeast 106, Mdr1 pump inh 0, CaCdr2 efflux inh 116 and Cdr1 pump inh 0.
For Cc1cccn2c(CNC3CCCc4ccccc43)c(C(=O)N3CCCCC3)nc12 (configuration not stated) the results were V-ATPase pH 0, ATG4B inh 27, SUMO Mot1 rescue 14, AI-2 QS mod -6 and Efflux pump mplx 0.
For O=C1/C(=C/c2ccc(F)cc2)SC(=S)N1Nc1ncc(C(F)(F)F)cc1Cl the results were V-ATPase pH 0, ATG4B inh -1, SUMO Mot1 rescue 35, AI-2 QS mod 13, Efflux pump mplx 0, Cmpd fluor yeast 100, Mdr1 pump inh 0, CaCdr2 efflux inh 108 and Cdr1 pump inh 0.
COc1cc(S(=O)(=O)Nc2ccccn2)ccc1F was read as V-ATPase pH 0, ATG4B inh 2, SUMO Mot1 rescue -6, AI-2 QS mod 24, Efflux pump mplx 0.7*, Cmpd fluor yeast 104, Mdr1 pump inh 0, CaCdr2 efflux inh 104 and Cdr1 pump inh 0.
Screening O=C(CCCc1ccccc1)Nc1cccc([N+](=O)[O-])c1 returned V-ATPase pH 1, ATG4B inh 2, SUMO Mot1 rescue 25, AI-2 QS mod 20, Efflux pump mplx 0.8*, Cmpd fluor yeast 100, Mdr1 pump inh 0, CaCdr2 efflux inh 123 and Cdr1 pump inh 0.
Cc1ccc(NC(=O)c2ccc(-n3cccn3)c([N+](=O)[O-])c2)cc1 was read as V-ATPase pH -1, ATG4B inh -2, SUMO Mot1 rescue -4, AI-2 QS mod 24 and Efflux pump mplx 0.
For CCC1=NN2C(=N)/C(=C\c3ccc(SCc4ccco4)o3)C(=O)N=C2S1 the results were V-ATPase pH 2, ATG4B inh 17, SUMO Mot1 rescue 8, AI-2 QS mod 33 and Efflux pump mplx 0.
CCCN(CCC)CCNC(=O)C1(O)c2ccccc2NC(=O)N1c1cccc(OC)c1 (configuration not stated) was read as V-ATPase pH -6, ATG4B inh -2, SUMO Mot1 rescue -20, AI-2 QS mod 33 and Efflux pump mplx 0.
`NC(=O)c1nsc(C(=O)N(c2ccccc2)C(C(=O)NCc2ccc(F)cc2)c2ccco2)c1N` (configuration not stated) gave V-ATPase pH -4, ATG4B inh 11, SUMO Mot1 rescue 320, AI-2 QS mod 8, Efflux pump mplx 0.5*, Cmpd fluor yeast 102, Mdr1 pump inh 0, CaCdr2 efflux inh 112 and Cdr1 pump inh 0.
Screening O=C(COc1cc2oc(=O)c3c(c2cc1Cl)CCC3)N1C[C@H]2C[C@@H](C1)c1cccc(=O)n1C2 returned V-ATPase pH 3, ATG4B inh -14, SUMO Mot1 rescue -3, AI-2 QS mod 5 and Efflux pump mplx 0.
COc1ccccc1-c1nnc(SC(C(=O)c2c[nH]c3ccccc23)c2ccccc2)n1C (configuration not stated) was read as V-ATPase pH -2, ATG4B inh 14, SUMO Mot1 rescue 126, AI-2 QS mod 9 and Efflux pump mplx 0.
Screening Cc1ccc(OCC(=O)N/N=C/c2cccc3cccnc23)cc1 returned V-ATPase pH 1, ATG4B inh -14, SUMO Mot1 rescue 5, AI-2 QS mod 6 and Efflux pump mplx 0.
`CCOC(=O)CN(C(=O)c1snc(C(N)=O)c1N)C(C(=O)NC1CCCCC1)c1ccc(F)cc1` (configuration not stated) gave V-ATPase pH 2, ATG4B inh 1, SUMO Mot1 rescue -7, AI-2 QS mod -8 and Efflux pump mplx 0.
For CN(C(=O)COC(=O)c1ccc(=O)n(Cc2ccccc2)n1)c1ccccc1 the results were V-ATPase pH -2, ATG4B inh 1, SUMO Mot1 rescue -9, AI-2 QS mod 17 and Efflux pump mplx 0.
`Cc1ccc(C(=O)N2CCC3(CC2)Oc2ccc(Cl)cc2C(=O)C32CC(c3cccnc3)=NO2)s1` (configuration not stated) gave V-ATPase pH -5, ATG4B inh -8, SUMO Mot1 rescue -22, AI-2 QS mod 19, Efflux pump mplx 0, Cmpd fluor yeast 111, Mdr1 pump inh 0, CaCdr2 efflux inh 127 and Cdr1 pump inh 0.
`C/C(=N\NC(=O)c1nnn(-c2nonc2N)c1CSc1ccccc1)c1ccc2c(c1)OCO2` gave V-ATPase pH 0, ATG4B inh -2, SUMO Mot1 rescue -4, AI-2 QS mod 14, Efflux pump mplx 1.0*, Cmpd fluor yeast 105, Mdr1 pump inh 0, CaCdr2 efflux inh 119 and Cdr1 pump inh 0.
`Cc1nc(C(=O)Nc2ccc(Cl)cc2Cl)nn1-c1cc(OC(C)C)c(Cl)cc1Cl` gave V-ATPase pH 0, ATG4B inh 1, SUMO Mot1 rescue -24, AI-2 QS mod 17, Efflux pump mplx 1.3*, Cmpd fluor yeast 113, Mdr1 pump inh 0, CaCdr2 efflux inh 105 and Cdr1 pump inh 0.
`COc1cc2c(=O)n(Cc3ccco3)c(=O)n(CC(=O)c3cccc(Br)c3)c2cc1OC` gave ATG4B inh -10, SUMO Mot1 rescue 5, AI-2 QS mod 44, Efflux pump mplx 1.0*, Cmpd fluor yeast 87, Mdr1 pump inh 0, CaCdr2 efflux inh 105 and Cdr1 pump inh 0.
